# Out of some 5,500 compounds screened, about 2,000 (36%) were called active. About 18% were inconclusive and are not listed. This is one part of the list. A number with no mark means an inactive call. Rule as the data show it: active = normalized growth mostly below about 0.91 (no sharp cut-off); inconclusive = no clear call, values can overlap the other calls; inactive = mostly above about 0.92.
# Experiment: chemical genetic growth profiling, strain panel (AID 1159580);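 also: tested at 20 µM; growth read once vehicle control cultures reached saturation at 30 °C; 1 = growth at the plate median or of vehicle wells; lower values mean less growth of the strain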
# Conditions: S. cerevisiae deletion strains, growth OD
smiles,measurement,setting,value
CCCCCCCC/C=C\CCCCCCCC(=O)NCCc1ccc(O)c(O)c1,normalized growth,"locus YAL040C, strain CLN3, active compounds read low",1.01
same,normalized growth,"locus YCL061C, strain MRC1 (second series), active compounds read low",0.987
same,normalized growth,"locus YDR363W, strain ESC2, active compounds read low",0.981
same,normalized growth,"locus YER002W, strain NOP16, active compounds read low",1
same,normalized growth,"locus YGR229C, strain SMI1, active compounds read low",0.811 (active)
same,normalized growth,"locus YMR307W, strain GAS1, active compounds read low",0.987
same,normalized growth,"locus YNL153C, strain GIM3, active compounds read low",0.811 (active)
same,normalized growth,"locus YNL175C, strain NOP13, active compounds read low",0.999
same,normalized growth,"locus YNL197C, strain WHI3, active compounds read low",0.987
same,normalized growth,"locus YNL224C, strain SQS1, active compounds read low",1.02
same,normalized growth,"locus YOR083W, strain WHI5 (second series), active compounds read low",0.876
same,normalized growth,"locus YPL055C, strain LGE1, active compounds read low",1
same,normalized growth,"locus YPL241C, strain CIN2, active compounds read low",0.993

# Source: PubChem BioAssay AID1159580 (chemical genetic matrix, 2015)
